# Assay results as given in the supplement of paper PMC10849652.
# The full data set covers some 7,900 targets. This sample favours those with a hit. About 0.6% of all pairs of compound and target were hits. Values without a mark were called inactive.
# What was measured:
# Experiment in all cases: log2 fold change, soluble protein after heating vs DMSO (PISA); higher = thermal stabilisation; K562 cells, 10 uM, 30 min; active = over 0.2 and 3.5 SD of the protein, either way, in both replicates (recomputed)
# bafetinib = compound: Cc1ccc(NC(=O)c2ccc(CN3CC[C@H](N(C)C)C3)c(C(F)(F)F)c2)cc1Nc1nccc(-c2cncnc2)n1 [bafetinib]
# Summary of the method: (§1)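 K562 cells at 2×10^6 cells/mL were given 10 μM compound for 30 min. Aliquots then went through 3 min of heating across 48°C-58°C, were pooled, and were extracted in PBS with 0.5% NP-40 at 4°C, and the supernatant after 21,000xg for 90 min was quantified by TMTpro 16plex LC-MS/MS with channel sums equalised. Thermal stability relative to control samples, from duplicates, is given as log2 fold change.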
# [1] = compound: Cc1cccc(CC(=O)N2CCc3c2ccc(-c2cn(C)c4ncnc(N)c24)c3F)n1
# Summary of the method: as §1
# nilotinib = compound: Cc1cn(-c2cc(NC(=O)c3ccc(C)c(Nc4nccc(-c5cccnc5)n4)c3)cc(C(F)(F)F)c2)cn1 [nilotinib]
# Summary of the method: as §1
# [2] = compound: Cc1nc(Nc2n[nH]c3c2CN(C(=O)N[C@H](CN(C)C)c2ccccc2)C3(C)C)c2sccc2n1
# Summary of the method: as §1
# dasatinib = compound: Cc1nc(Nc2ncc(C(=O)Nc3c(C)cccc3Cl)s2)cc(N2CCN(CCO)CC2)n1 [dasatinib]
# Summary of the method: as §1
# [3] = compound: Cc1ncc(-c2ccnc(Nc3ccc(S(C)(=O)=O)cc3)n2)n1C(C)C
# Summary of the method: as §1
# [4] = compound: Cn1cc(-c2ccc3c(c2)CCN3C(=O)Cc2cccc(C(F)(F)F)c2)c2c(N)ncnc21
# Summary of the method: as §1
# [5] = compound: Cn1cc(-c2ccc3nnc(C(F)(F)c4ccc5ncccc5c4)n3n2)cn1
# Summary of the method: as §1
# tipifarnib = compound: Cn1cncc1[C@@](N)(c1ccc(Cl)cc1)c1ccc2c(c1)c(-c1cccc(Cl)c1)cc(=O)n2C [tipifarnib]
# Summary of the method: as §1
# mubritinib = compound: FC(F)(F)c1ccc(/C=C/c2nc(COc3ccc(CCCCn4ccnn4)cc3)co2)cc1 [mubritinib]
# Summary of the method: as §1
# [6] = compound: NC(=O)Nc1cc(-c2cccc(F)c2)sc1C(=O)N[C@H]1CCCNC1
# Summary of the method: as §1
# [7] = compound: NC(=O)c1cnc(N[C@@H]2CCCC[C@@H]2N)nc1Nc1cccc(-n2nccn2)c1
# Summary of the method: as §1
# [8] = compound: NC1(c2ccc(-c3nc4ccn5c(=O)[nH]nc5c4cc3-c3ccccc3)cc2)CCC1
# Summary of the method: as §1
# [9] = compound: NCC(=O)Nc1ccc(-n2nc(C(F)(F)F)cc2-c2ccc3c(ccc4ccccc43)c2)cc1
# Summary of the method: as §1
# entinostat = compound: Nc1ccccc1NC(=O)c1ccc(CNC(=O)OCc2cccnc2)cc1 [entinostat]
# Summary of the method: as §1
# vorinostat = compound: O=C(CCCCCCC(=O)Nc1ccccc1)NO [vorinostat]
# Summary of the method: as §1
# citarinostat = compound: O=C(CCCCCCNC(=O)c1cnc(N(c2ccccc2)c2ccccc2Cl)nc1)NO [citarinostat]
# Summary of the method: as §1
# silmitasertib = compound: O=C(O)c1ccc2c(c1)nc(Nc1cccc(Cl)c1)c1ccncc12 [silmitasertib]
# Summary of the method: as §1
# [10] = compound: O=C1NC(=O)C(c2cnc3ccccn23)=C1c1cn2c3c(cc(F)cc13)CN(C(=O)N1CCCCC1)CC2
# Summary of the method: as §1
# [11] = compound: c1cc(OCCN2CCCCC2)cc(-c2n[nH]c3ccc(-c4nnc[nH]4)cc23)c1
# Summary of the method: as §1
# Sequence of UniProt P15260 (P15260 whole entry, looked up): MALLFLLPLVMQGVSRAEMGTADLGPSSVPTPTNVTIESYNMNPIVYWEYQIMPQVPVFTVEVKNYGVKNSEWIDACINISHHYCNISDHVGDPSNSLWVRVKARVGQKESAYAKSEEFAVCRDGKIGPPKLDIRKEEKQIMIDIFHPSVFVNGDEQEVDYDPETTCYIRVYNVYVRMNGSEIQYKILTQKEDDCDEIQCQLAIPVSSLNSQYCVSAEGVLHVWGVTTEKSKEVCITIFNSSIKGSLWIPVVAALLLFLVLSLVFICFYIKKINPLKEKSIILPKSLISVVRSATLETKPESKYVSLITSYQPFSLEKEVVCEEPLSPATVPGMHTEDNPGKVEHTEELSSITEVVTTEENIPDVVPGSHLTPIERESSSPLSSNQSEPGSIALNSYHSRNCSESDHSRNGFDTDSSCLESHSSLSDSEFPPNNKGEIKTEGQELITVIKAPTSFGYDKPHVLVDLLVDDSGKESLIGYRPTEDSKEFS
# Sequence of UniProt Q92947 (Q92947 whole entry, looked up): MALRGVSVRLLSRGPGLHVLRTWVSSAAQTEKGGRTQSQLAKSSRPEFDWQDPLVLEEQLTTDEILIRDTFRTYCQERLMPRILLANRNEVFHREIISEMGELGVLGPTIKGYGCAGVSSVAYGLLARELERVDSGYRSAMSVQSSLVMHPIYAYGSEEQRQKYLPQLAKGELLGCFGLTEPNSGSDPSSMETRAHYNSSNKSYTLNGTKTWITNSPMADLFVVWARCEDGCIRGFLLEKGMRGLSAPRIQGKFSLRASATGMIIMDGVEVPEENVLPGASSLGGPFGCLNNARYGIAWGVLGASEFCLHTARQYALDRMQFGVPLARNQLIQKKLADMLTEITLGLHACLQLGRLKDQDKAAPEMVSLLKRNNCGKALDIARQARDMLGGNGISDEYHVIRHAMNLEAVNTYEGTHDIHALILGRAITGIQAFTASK
# Sequence of UniProt Q06546 (Q06546 whole entry, looked up): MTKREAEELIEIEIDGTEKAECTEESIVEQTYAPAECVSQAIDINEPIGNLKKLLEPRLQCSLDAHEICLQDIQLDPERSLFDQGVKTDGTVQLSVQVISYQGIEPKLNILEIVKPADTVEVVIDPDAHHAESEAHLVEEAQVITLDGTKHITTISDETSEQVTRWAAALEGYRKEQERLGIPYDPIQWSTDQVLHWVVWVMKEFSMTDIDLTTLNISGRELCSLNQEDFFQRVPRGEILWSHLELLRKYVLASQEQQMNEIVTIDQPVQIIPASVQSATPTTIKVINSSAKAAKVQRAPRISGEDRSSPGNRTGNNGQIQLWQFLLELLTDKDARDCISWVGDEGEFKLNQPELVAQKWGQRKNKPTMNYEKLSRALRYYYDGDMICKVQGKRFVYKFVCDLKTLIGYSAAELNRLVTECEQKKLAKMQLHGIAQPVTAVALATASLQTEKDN
# Sequence of UniProt Q9UK97 (Q9UK97 whole entry, looked up): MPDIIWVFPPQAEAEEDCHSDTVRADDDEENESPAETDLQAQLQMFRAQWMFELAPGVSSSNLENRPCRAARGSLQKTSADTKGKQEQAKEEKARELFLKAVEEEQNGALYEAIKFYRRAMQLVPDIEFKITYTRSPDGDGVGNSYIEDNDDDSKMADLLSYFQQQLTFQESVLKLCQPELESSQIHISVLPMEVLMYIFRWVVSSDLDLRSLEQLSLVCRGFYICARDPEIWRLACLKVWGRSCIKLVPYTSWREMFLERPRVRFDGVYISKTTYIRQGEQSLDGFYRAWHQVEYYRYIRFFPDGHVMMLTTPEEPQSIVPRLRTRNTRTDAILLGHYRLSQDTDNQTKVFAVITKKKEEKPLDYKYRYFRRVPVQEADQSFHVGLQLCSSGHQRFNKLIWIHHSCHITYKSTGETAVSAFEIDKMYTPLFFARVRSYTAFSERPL
# Sequence of UniProt P85037 (P85037 whole entry, looked up): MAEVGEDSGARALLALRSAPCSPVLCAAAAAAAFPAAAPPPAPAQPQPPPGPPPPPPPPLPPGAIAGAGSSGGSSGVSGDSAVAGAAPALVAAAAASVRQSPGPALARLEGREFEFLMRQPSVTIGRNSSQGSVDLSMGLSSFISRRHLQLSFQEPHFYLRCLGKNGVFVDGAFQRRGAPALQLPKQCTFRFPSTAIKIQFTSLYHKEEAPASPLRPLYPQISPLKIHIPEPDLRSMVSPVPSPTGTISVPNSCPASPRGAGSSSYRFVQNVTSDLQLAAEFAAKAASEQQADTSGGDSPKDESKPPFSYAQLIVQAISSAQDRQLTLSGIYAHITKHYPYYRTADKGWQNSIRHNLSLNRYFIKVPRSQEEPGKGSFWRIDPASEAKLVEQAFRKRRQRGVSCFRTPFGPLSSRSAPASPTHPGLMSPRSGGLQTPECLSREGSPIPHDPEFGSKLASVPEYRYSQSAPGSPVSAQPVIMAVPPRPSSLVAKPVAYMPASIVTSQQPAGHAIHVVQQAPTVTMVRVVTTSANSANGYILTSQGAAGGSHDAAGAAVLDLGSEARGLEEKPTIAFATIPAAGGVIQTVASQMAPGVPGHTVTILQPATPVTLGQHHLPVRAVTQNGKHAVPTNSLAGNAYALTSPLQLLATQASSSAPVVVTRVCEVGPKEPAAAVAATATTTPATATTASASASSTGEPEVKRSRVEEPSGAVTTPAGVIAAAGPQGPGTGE
# Sequence of UniProt Q9Y248 (Q9Y248 whole entry, looked up): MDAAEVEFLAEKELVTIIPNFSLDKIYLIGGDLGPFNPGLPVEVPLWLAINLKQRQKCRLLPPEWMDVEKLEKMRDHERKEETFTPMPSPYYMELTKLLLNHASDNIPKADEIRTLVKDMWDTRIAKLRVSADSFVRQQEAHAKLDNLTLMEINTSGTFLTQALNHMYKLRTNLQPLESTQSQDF
# Sequence of UniProt Q70Z53 (Q70Z53 whole entry, looked up): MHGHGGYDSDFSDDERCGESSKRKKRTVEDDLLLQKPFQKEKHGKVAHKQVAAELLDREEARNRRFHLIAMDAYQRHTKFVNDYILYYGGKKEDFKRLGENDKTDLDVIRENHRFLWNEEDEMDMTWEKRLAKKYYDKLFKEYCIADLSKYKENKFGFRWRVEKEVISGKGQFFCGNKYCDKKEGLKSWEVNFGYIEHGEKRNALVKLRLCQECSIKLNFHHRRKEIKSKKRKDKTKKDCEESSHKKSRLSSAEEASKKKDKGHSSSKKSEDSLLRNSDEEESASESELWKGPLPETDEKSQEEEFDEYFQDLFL
# Sequence of UniProt Q92664 (Q92664 whole entry, looked up): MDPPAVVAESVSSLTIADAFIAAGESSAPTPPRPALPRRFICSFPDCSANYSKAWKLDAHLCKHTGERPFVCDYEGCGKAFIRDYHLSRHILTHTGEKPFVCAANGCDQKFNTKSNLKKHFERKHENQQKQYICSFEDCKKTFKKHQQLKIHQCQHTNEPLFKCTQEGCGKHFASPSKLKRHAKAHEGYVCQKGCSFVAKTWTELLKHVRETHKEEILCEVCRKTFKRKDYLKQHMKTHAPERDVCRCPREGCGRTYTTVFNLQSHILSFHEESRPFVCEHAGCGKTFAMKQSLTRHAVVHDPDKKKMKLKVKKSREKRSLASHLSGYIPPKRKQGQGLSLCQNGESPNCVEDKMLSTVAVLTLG
# Sequence of UniProt P21695 (P21695 whole entry, looked up): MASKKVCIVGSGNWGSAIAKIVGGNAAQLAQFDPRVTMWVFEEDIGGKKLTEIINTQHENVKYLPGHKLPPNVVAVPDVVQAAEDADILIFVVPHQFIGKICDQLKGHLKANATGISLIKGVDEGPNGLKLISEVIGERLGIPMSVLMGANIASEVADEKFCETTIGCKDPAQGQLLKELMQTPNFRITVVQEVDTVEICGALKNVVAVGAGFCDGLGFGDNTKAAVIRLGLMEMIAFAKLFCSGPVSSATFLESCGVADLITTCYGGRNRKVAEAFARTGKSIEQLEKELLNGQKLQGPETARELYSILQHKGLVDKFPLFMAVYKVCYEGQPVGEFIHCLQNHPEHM
# Sequence of UniProt Q53GQ0 (Q53GQ0 whole entry, looked up): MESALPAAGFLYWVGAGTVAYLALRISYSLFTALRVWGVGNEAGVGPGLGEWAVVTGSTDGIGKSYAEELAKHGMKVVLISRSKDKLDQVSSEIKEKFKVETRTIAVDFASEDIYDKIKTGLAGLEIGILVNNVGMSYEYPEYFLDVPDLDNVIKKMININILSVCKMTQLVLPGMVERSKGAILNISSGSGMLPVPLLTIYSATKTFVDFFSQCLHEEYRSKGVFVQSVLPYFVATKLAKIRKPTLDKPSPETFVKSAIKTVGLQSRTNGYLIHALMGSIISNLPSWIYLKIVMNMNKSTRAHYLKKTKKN
# Sequence of UniProt O15347 (O15347 whole entry, looked up): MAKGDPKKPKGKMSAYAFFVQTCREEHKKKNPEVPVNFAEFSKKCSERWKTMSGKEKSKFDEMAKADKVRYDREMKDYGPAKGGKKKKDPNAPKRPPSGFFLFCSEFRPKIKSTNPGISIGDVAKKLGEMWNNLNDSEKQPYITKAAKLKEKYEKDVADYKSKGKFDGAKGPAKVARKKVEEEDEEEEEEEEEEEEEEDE
# Sequence of UniProt P02008 (P02008 whole entry, looked up): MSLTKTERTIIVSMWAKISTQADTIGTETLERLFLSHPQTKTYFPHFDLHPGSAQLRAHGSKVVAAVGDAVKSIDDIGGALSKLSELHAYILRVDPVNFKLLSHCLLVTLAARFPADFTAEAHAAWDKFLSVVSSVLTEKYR
# Sequence of UniProt Q00688 (Q00688 whole entry, looked up): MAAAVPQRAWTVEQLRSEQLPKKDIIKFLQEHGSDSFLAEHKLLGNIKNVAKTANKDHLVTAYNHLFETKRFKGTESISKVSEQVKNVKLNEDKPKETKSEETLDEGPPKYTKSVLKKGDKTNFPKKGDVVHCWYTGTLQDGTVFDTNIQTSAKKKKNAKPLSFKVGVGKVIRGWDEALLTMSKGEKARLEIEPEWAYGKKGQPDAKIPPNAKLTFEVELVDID
Target,log2 fold change (bafetinib),log2 fold change [1],log2 fold change (nilotinib),log2 fold change [2],log2 fold change (dasatinib),log2 fold change [3],log2 fold change [4],log2 fold change [5],log2 fold change (tipifarnib),log2 fold change (mubritinib),log2 fold change [6],log2 fold change [7],log2 fold change [8],log2 fold change [9],log2 fold change (entinostat),log2 fold change (vorinostat),log2 fold change (citarinostat),log2 fold change (silmitasertib),log2 fold change [10],log2 fold change [11]
HSD17B12 (UniProt Q53GQ0),0.067,-0.039,0.184,-0.039,-0.095,0.002,0.092,-0.02,0.089,-0.018,-0.031,0.005,-0.049,0.066,-0.02,-0.014,0.14,0.037,-0.146,-0.082
GCDH (UniProt Q92947),-0.047,0.007,0.002,0.017,-0.059,-0.001,0.08,-0.129,-0.007,-0.028,0.015,0.031,0.052,0.006,-0.002,0.103,0.025,-0.05,-0.019,0.009
HBZ (UniProt P02008),-0.013,0.037,0.018,0.011,0.073,-0.008,0.137,0.282,-0.183,0.049,0.03,-0.042,0,0.026,0.059,-0.022,0.027,-0.019,-0.055,-0.018
HMGB3 (UniProt O15347),-0.057,-0.009,0.051,-0.013,0.066,0.03,0.014,-0.084,-0.024,0.01,0.025,0.153,0.143,0.136,-0.032,-0.044,-0.159,-0.068,-0.043,0.146
GTF3A (UniProt Q92664),-0.113,-0.026,0.042,-0.219,-0.137,-0.031,0.023,,-0.12,0.06,-0.04,-0.095,0.046,-0.098,-0.013,0.026,0.06,0.043,0.011,-0.072
GABPA (UniProt Q06546),-0.036,0.034,-0.103,-0.115,-0.12,-0.026,0.048,0.111,-0.149,0.019,-0.05,-0.057,-0.203,-0.042,0.108,0.138,0.139,-0.007,-0.13,0.008
HDAC6 (UniProt Q9UBN7),-0.18,-0.086,0.126,-0.026,-0.107,-0.084,0.055,-0.005,-0.009,0.086,0.002,-0.04,0.054,0.001,-0.053,0.86 (active),0.747 (active),0.009,0.004,0.064
GNAS (UniProt Q5JWF2),0.129,-0.001,0.103,-0.02,0.064,0.005,0.029,0.031,0.005,-0.035,-0.133,-0.009,0.002,-0.004,-0.058,-0.022,-0.043,-0.018,-0.007,-0.045
FRA10AC1 isoform 3 (UniProt Q70Z53),-0.087,0.018,-0.034,-0.039,-0.051,0.085,-0.076,,-0.055,0.011,-0.069,0.114,-0.121,-0.077,0.019,0.065,0.08,0.129,-0.091,-0.232
FKBP3 (UniProt Q00688),0.014,-0.03,0.028,0.041,-0.003,0.029,-0.006,0.021,-0.01,0.017,0.042,0.019,0.02,0.037,0.016,0.007,0.009,-0.034,-0.02,0.054
GOPC (UniProt Q9HD26),0.233,-0.131,0.009,0.05,-0.081,0.021,-0.005,-0.02,0.127,-0.226,-0.055,-0.011,0.15,-0.002,-0.092,-0.038,,0.029,0.265,
GINS2 (UniProt Q9Y248),-0.025,0.106,-0.024,-0.031,-0.265,0.03,-0.057,-0.111,-0.064,0.03,-0.086,,-0.024,0.022,0.533 (active),-0.01,0.028,-0.031,-0.163,-0.026
FAT1 (UniProt Q14517),-0.061,0.044,0.013,0,0.046,-0.064,0.009,-0.052,0.077,0.057,-0.018,,0,-0.075,0.015,-0.04,,0.176,-0.051,
IFNGR1 (UniProt P15260),-0.262,-0.027,0.075,-0.015,0.154,-0.126,0.123,-0.123,0.119,0.299,-0.116,-0.068,0.27,0.051,-0.123,0.058,0.014,0.055,-0.118,-0.086
GPD1 (UniProt P21695),-0.171,-0.123,-0.104,0.054,0.061,-0.017,0.238,0.163,0.057,0.045,0.067,0,0.059,-0.067,-0.068,-0.035,,-0.16,-0.157,
FBXO9 (UniProt Q9UK97),0.067,0.234,0.087,-0.354,-0.056,-0.113,-0.236,-0.093,-0.088,-0.265,,,-0.079,-0.112,,0.109,0.157,0.132,,0.054
FOXK1 (UniProt P85037),0.03,0.052,0.487,-0.816,0.128,-1.19 (active),0.312,0.184,0.008,0.03,0.497,0.201,0.38,0.096,0,-0.15,0.023,0.512,-1.33 (active),-0.031
